Out of some 330,000 compounds screened, about 40 (0.01%) were called active. A call without a number means that no potency is given here. Calls come from the whole dose curve; as a rule, active = well fitted inhibition curve with a large enough effect; inconclusive = small, poorly fitted or top-dose-only effect, or effect the other way; inactive = flat fitted curve, though single readings scatter. This excerpt belongs to a sample that is enriched for actives.
Potency is the fitted concentration of half-maximal effect.

Chain of Ubiquitin carboxyl-terminal hydrolase 2 (Homo sapiens) (O75604 whole entry, looked up): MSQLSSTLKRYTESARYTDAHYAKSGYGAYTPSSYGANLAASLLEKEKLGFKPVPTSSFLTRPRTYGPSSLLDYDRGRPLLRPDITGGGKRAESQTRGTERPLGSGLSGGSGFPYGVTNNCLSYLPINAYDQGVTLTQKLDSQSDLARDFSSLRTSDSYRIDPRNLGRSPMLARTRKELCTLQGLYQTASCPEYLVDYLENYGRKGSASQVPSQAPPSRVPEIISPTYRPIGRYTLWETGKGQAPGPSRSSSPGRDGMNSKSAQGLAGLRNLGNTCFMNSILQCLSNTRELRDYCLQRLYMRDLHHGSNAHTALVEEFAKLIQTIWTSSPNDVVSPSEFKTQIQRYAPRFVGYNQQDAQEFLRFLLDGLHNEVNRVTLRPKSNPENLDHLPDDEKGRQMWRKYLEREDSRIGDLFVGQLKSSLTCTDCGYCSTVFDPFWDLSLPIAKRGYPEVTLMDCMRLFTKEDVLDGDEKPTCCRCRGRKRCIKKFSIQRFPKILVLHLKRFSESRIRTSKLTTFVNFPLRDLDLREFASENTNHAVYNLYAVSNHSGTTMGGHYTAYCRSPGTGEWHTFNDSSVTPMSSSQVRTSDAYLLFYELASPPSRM

The target of this assay is Ubiquitin carboxyl-terminal hydrolase 2 (Homo sapiens) (UniProt O75604). Put plainly: qHTS Assay for Inhibitors of Ubiquitin-specific Protease USP2a Using CHOP2 as the Reporter. The note with it: USP2 core, Ub-CHOP2 coupled fluorogenic reporter, 485/531; series mostly up to 38.3 µM. An excerpt:
NIH Molecular Libraries Screening Centers Network [MLSCN] NIH Chemical Genomics Center [NCGC] MLSCN Grant: XO1-MH079852-01 PI Name: Nicholson, Ben. Progenra Inc, Malvern, PA NCGC Assay Overview: Homeostasis of cellular proteins is maintained through a combination of synthesis and degradation. The pathway that accounts for the majority of protein degradation is the ubiquitin-proteasomal pathway. Ubiquitin (Ub) is highly conserved in all cells and the generation of a multi-Ub chain typically targets proteins for degradation by the proteasome. However, ubiquitination is highly reversible and dynamic. Deubiquitination, the reverse process, is catalyzed through the action of enzymes referred to as isopeptidases or deubiquitinating enzymes (DUBs). This group of enzymes is collectively responsible for maintaining adequate pools of free ubiquitin and regulating the ubiquitination status of cellular proteins. The class of DUBs referred to as the ubiquitin-specific proteases (USP) family functions endoproteolytically to cleave Ub chains from a wide range of protein substrates. USP2a deubiquitinates fatty acid synthase (FASN) which has recently been identified as an emerging oncology target. To identify inhibitors of USP2a a cell-free assay was employed. […] The reporter enzyme chosen is an enterokinase called CHOP2, which is activated when the Ub is cleaved by USP2. The free and now activated reporter can subsequently act on its reporter substrate. Thus, this coupled assay gives a fluorescent read-out at excitation/emission wavelengths of 485/531. The assay was developed by Progenra, Inc. and has been licensed for sale by LifeSensors, Inc. as Ub-CHOP2-Reporter-Kit (#PR1101).
NCGC Assay Protocol Summary: The assay buffer, prepared fresh at the day of the assay, contains 20mM Tris-HCl pH 8.0, 2mM CaCl2, 2mM beta-Mercaptoethanol, 0.05% CHAPS. 3ul of 20nM (10nM final) USP2 core, which is stored on ice, is dispensed into a medium-binding black solid Kalypsys 1,536 well plate using the Kalypsys dispenser. The assay plate is then pinned with 23nL compound with the Kalypsys pintool in columns 5-48. The controls are pinned as follows: column 1 two-fold dilutions of 2M NEM in duplicate; column 2 2M NEM (final concentration 38.2mM); column 3&4 DMSO. The assay plate is incubated at RT for 30min. Subsequently, 1.5uL of 100nM (25nM final) Ub-CHOP2 and 1.5uL of 100nM (25nM final) Reporter Substrate (both stored on ice and protected from light) were dispensed into the plate using the Kalypsys dispenser. Plates were read after 60min RT incubation on a ViewLux (Perkin Elmer) plate reader using the following wavelengths Ex 485nm /Em 531nm. Data were normalized to the to AC100 inhibition (NEM). Concentration-response curves were fitted to the normalized data and the concentration-response curves were then classified based on curve quality (r2), response magnitude and degree of measured activity. The time zero reading was used to flag fluorescence artifacts. Keywords: ubiquitination, deubiquitination, proteases, profluorescent, MLSMR, MLPCN, NIH Roadmap, qHTS, NCGC
(In qHTS, concentration-response curves come from the screen itself.)
With `O=C(OCC1O[C@@H](OC(=O)c2cc(O)c(O)c(O)c2)[C@@H](OC(=O)c2cc(O)c(O)c(O)c2)[C@@H](OC(=O)c2cc(O)c(O)c(O)c2)[C@@H]1OC(=O)c1cc(O)c(O)c(O)c1)c1cc(O)c(O)c(O)c1` (stereo not given in full), the Potency was 6.31 µM (active).

Turning to `CC(C)(C)[C@]1(O)C[C@@H]2OC(=O)C[C@@]23C(=O)O[C@@H]2OC(=O)[C@H](O)[C@]213`, the Potency entry is “inactive”. Next, `Cc1ccnc(-n2c(C)cc(/C=C3\C(=O)NC(=S)N(C)C3=O)c2C)c1`: “inactive”; `NC(=O)Cn1cc(C(=O)c2ccccc2F)c2ccccc21`: “inactive”.

For the compound `CC12CN3CC(C)(CN(C1)C3c1cccs1)C2` (stereo not given), the Potency entry is “inactive”.
